Screens as filed in PubChem.
HCV inh: blocks hepatitis C virus. AID 651820. 340,000 tested, 3.4% active. Huh7.5.1 HCVcc-Cre infection, luciferase reporter, 44 h. Potency, µM (titrated, usually from 41.8 µM), usual class: inhibitors; active means well fitted inhibition curve with a large enough effect; inconclusive means small, poorly fitted or top-dose-only effect, or another doubt; inactive means no such curve, though single readings can be large or run the other way
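Reporter virus HCVcc-Cre (~0.5 moi) infects cells exposed to compound; seeding density 1,000 cells/well with 4 h settling beforehand. Luminescence, 15 sec read, taken 44 h post-infection following a 15 min RT substrate incubation.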
FMDV antiviral: foot and mouth disease virus antiviral activity. FMDV antiviral cell-based qHTS. Potency, µM (series often up to 57.9 µM), actives largely listed as inhibitors. 410,000 tested, 1.2% active. AID 1159524; calls by dose curve; tested in HEK293T cells; further: read-out not given here; nearly all actives have a fitted effect of over 45% in size
Lassa entry inh: blocks Lassa virus binding to or entry into cells; Lassa virus pseudotype entry inhibition, cell reporter; Potency, µM (top dose mostly 37.9 µM), actives largely listed as inhibitors; 300,000 tested, 1.2% active; AID 540256; calls by dose curve; tested in HEK293 cells; further: nearly all actives have a fitted effect of over 50% in size
MARV entry inh: blocks Marburg virus binding to or entry into cells; Potency, µM (titrated, usually from 37.8 µM), hits mostly inhibitors; 300,000 tested, 1.8% active; Marburg virus pseudotyped entry inhibition, cell reporter; AID 540276; calls by dose curve; tested in HEK293 cells
HCMV antiviral: blocks human cytomegalovirus replication. AID 1259415. 410,000 tested, 4.5% active. activity change, negative = inhibition, % at 57.5 µM. HFF cells, HCMV-luciferase reporter, 72 h; hits give low values; in the data active means activity change below about -60%; inconclusive means no clear call, values can overlap the other calls; inactive means above about -39%
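Two-dose cell screen: HFF monolayers treated with compounds and infected with luciferase-expressing HCMV at 1 PFU/cell, 72 h at 37C, then lysed for luciferase measurement.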
Numbers stand for hits; – = inactive; ? = inconclusive; · = not tested or not shown; [ ] = dose if it differs, or a comment. Compounds with a hit are over-represented: about 7.9% of the library has one in this group of screens.

SMILES | HCV inh | FMDV antiviral | Lassa entry inh | MARV entry inh | HCMV antiviral
Nc1nc(N)c(Cc2ccc(Cl)cc2Cl)c(N)n1 | ? | ? | – | – | -73
CC(N)c1csc(NC(=O)Nc2cccc(C(F)(F)F)c2)n1 (centres undefined) | · | – | · | · | -68
CCC(=O)C1=C(c2ccc(OC)c(OC)c2)N(C(=O)CC)n2c(CC)nnc2S1 | · | ? | – | · | -63
COC(=O)C(O)(c1ccc(NC(=S)NC(=O)c2ccc(Cl)cc2Cl)c(C)c1)C(F)(F)F (centres undefined) | ? | ? | 5.8µM | ? | –
Cc1c(Cl)cccc1NS(=O)(=O)c1ccc(-c2cnc(C3CC3)o2)cc1 | · | – | ? | · | -80.1
O=C(Nc1cccc(S(=O)(=O)C(F)(F)F)c1)[C@@H]1O[C@H](CO)[C@@H](O)[C@H]1O | · | – | · | · | ?
COC(=O)c1ccccc1NC(=O)CCCS(=O)(=O)c1nc(-c2ccccc2OC)cc(C(F)(F)F)n1 | · | – | – | – | –
C=CCn1c(C)cc(C(=O)CN2NS(=O)(=O)c3ccccc3C2=O)c1C | ? | – | · | · | -74
Cc1c(C(=O)Nc2ccc(Nc3ccccc3)cc2)cccc1[N+](=O)[O-] | ? | ? | · | · | –
Cc1nc(N2CCCCC2)c2c(C)c(C(=O)Nc3cccc(C(F)(F)F)c3)sc2n1 | 25µM | ? | · | · | -60
Cc1ccnc(NC(=O)CCCc2c[nH]c3ccccc23)c1 | – | – | – | – | -101
Cc1ccc(C(OC(=O)c2ccco2)C(=O)NC2CCCCC2)cc1 (centres undefined) | – | – | – | – | -98.0
Cc1nn(C(=O)c2ccccc2)c(C)c1Sc1ccc(Cl)cc1 | · | 28.2µM | – | · | -74.4
COc1cc(/C=C/c2cccc[n+]2C)ccc1OCC(=O)Nc1ccccc1 | – | – | – | – | –
CC(=O)c1ccc(NC(=O)c2cc3c(=O)oc4ccc(C)cc4c3s2)cc1 | · | – | – | – | -93.0
CCOc1ccc(C(=O)Nc2cc(C)ccn2)cc1 | – | – | ? | ? | -65
O=c1cc(CN2CCN(C/C=C/c3ccccc3)CC2)c2cc(O)c(-c3ccccc3)cc2o1 | ? | – | – | – | –
CSc1ncccc1C(=O)NC1CCCc2c1cnn2-c1ccc(C)c(C)c1 (centres undefined) | 8.91µM | 28.2µM | – | ? | –
CC(=O)c1cccc(NC(=O)c2ccc3c(c2)CCCC3)c1 | 11µM | – | · | · | –
CCOc1nc2c(c(=O)n(C)c(=O)n2C)n1Cc1ccccc1Cl | ? | – | – | – | -92.5
CC(NCc1ccc(Cl)c(Cl)c1)C(O)c1ccccc1 (centres undefined) | – | · | – | ? | -70.8
COc1ccc(N=C(NN)c2ccc3ccccc3n2)cc1 | – | – | ? | ? | -89.2
Cc1ccc2c(c1)/C(=C/c1ccc(F)cc1)C(=O)N2 | 11.2µM | ? | · | · | –
CCN(C)C1CN(Cc2cn(Cc3ccc(F)cc3)nn2)S(=O)(=O)C1 (centres undefined) | · | – | · | · | –
O=[N+]([O-])c1ccccc1-c1ccc(/C=N/n2cnnc2)o1 | · | – | – | ? | –
SMILES | HCV inh | FMDV antiviral | Lassa entry inh | MARV entry inh | HCMV antiviral
CN1C(=O)N(C)c2ccc(Br)c3cccc1c23 | 14µM | – | · | · | ?
Cc1ccc(CN(Cc2ccco2)C(=O)COc2ccc(C)c(C)c2)cc1 | · | – | ? | ? | –
COc1ccc(/C=C/C(=O)Nc2ccncc2)cc1OC | – | – | – | – | –
COc1ccc(-c2ccc3c(c2)[C@@H]2C[C@H](N(C)C(=O)C(C)(C)C)[C@H]([C@H](C)O)C(=O)N2CC3)cc1 | –[8.37 µM] | – | · | · | –
Cc1nc(SCC(=O)Nc2cc(C(N)=O)cc(C(N)=O)c2)c2c(C)c(C)sc2n1 | – | – | · | · | –
O=[N+]([O-])c1cc(Br)c(Nc2ccccc2)c([N+](=O)[O-])c1 | ? | ? | · | · | -85.4
COc1ccc(NC(=O)C2CCCN(S(=O)(=O)c3ccc(C)cc3)C2)cc1OC (centres undefined) | – | 22µM | – | ? | –
O=C(CCNS(=O)(=O)c1ccc(OC(F)(F)F)cc1)NCCc1c[nH]c2ccccc12 | ? | – | – | ? | –
COc1cc(/C=C2\C(=O)ON=C2c2ccccc2)cc(OC)c1OC | – | 25µM | – | – | –
COc1ccc(Nc2cc(C)nc3nc(C)nn23)cc1Cl | – | ? | · | · | –
CCOC(=O)[C@]12Cc3c(cc(OC)c(OC)c3OC)[C@H]1N(Cc1ccccc1)C(=O)c1cc(F)c(F)cc12 | · | – | · | · | -61.4
COc1ccc(C(=O)Nc2ccc3nc(N4CCOCC4)sc3c2)cc1OC | ? | – | · | · | –
COc1ccc(Nc2nc(-c3cccc(OC)c3O)nc3ccccc23)cc1 | 5.6µM | – | · | · | ?
CCOc1ccccc1N1CCN(C(=S)NCc2ccccc2)CC1 | – | – | ? | ? | -88.0
